Data taken from PubChem BioAssay AID1159580 (chemical genetic matrix, 2015).
“And” between values parts separate entries of the source, which are not always exact repeats. Equal values may be shown once. Screen size: about 5,500 compounds; about 2,000 (36%) were called active. Not shown: some 18% with an inconclusive outcome. No stated cut-off is given here; in the data, active means normalized growth mostly below about 0.91 (no sharp cut-off); inconclusive means no clear call, values can overlap the other calls; inactive means mostly above about 0.92. Some of the results follow.

Assay: chemical genetic growth profiling, strain panel (AID 1159580);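 further: tested at 20 µM; growth read once vehicle control cultures reached saturation at 30 °C; 1 = growth at the plate median or of vehicle wells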
Details: S. cerevisiae deletion strains, growth OD

Measured: normalized growth

C[C@]12CCC(=O)C=C1CCC1C2[C@@H](O)C[C@@]2(C)C1CC[C@]2(O)C(=O)COC(=O)CCC(=O)O (stereo not given in full)
inactive: locus YAL021C, strain ccr4, stronger effect = lower value 1.02 | locus YAL026C, strain drs2, stronger effect = lower value 1.01 | locus YAL030W, strain snc1, stronger effect = lower value 1.01 | locus YBL061C, strain skt5, stronger effect = lower value 1.02 | locus YBR009C, strain hhf1, stronger effect = lower value 1 | locus YBR021W, strain FUR4, stronger effect = lower value 1.01 | locus YBR023C, strain chs3, stronger effect = lower value 1.02 | locus YBR171W, strain sec66, stronger effect = lower value 1.02 | locus YBR229C, strain ROT2, stronger effect = lower value 1.01 | locus YBR231C, strain swc5, stronger effect = lower value 1.02 | locus YBR279W, strain paf1, stronger effect = lower value 1 | locus YCL011C, strain gbp2, stronger effect = lower value 1.01 | locus YCL016C, strain dcc1, stronger effect = lower value 0.993 | locus YCL029C, strain bik1, stronger effect = lower value 0.999 | locus YCL061C, strain MRC1, stronger effect = lower value 1.02 | locus YCL069W, strain vba3, stronger effect = lower value 1.01 | locus YCR088W, strain abp1, stronger effect = lower value 1.01 | locus YDL005C, strain med2, stronger effect = lower value 1.02 | locus YDL035C, strain GPR1, stronger effect = lower value 1.01 | locus YDL040C, strain nat1, stronger effect = lower value 1.01 | locus YDL074C, strain BRE1, stronger effect = lower value 1.01 | locus YDL101C, strain DUN1, stronger effect = lower value 1 | locus YDL185W, strain tfp1, stronger effect = lower value 1 | locus YDL192W, strain arf1, stronger effect = lower value 1.01 | locus YDR001C, strain nth1, stronger effect = lower value 1.02 | locus YDR069C, strain doa4, stronger effect = lower value 1.02 | locus YDR101C, strain arx1, stronger effect = lower value 1.01 | locus YDR137W, strain rgp1, stronger effect = lower value 1.02 | locus YDR150W, strain NUM1, stronger effect = lower value 1.01 | locus YDR159W, strain sac3, stronger effect = lower value 1.03 | locus YDR162C, strain NBP2, stronger effect = lower value 1.01 | locus YDR195W, strain ref2 0.997 | locus YDR297W, strain sur2, stronger effect = lower value 1.02 | locus YDR318W, strain mcm21, stronger effect = lower value 0.995 | locus YDR334W, strain swr1, stronger effect = lower value 1.01 | locus YDR335W, strain msn5, stronger effect = lower value 1.01 | locus YDR388W, stronger effect = lower value 1 | locus YDR392W, strain spt3, stronger effect = lower value 0.969 | locus YDR502C, strain sam2, stronger effect = lower value 0.999 | locus YEL003W, strain gim4, stronger effect = lower value 1.03 | locus YEL037C, strain rad23, stronger effect = lower value 1.01 | locus YEL061C, strain CIN8 (second series), stronger effect = lower value 1.03 | locus YEL061C, strain CIN8, stronger effect = lower value 1.01 | locus YER015W, strain faa2, stronger effect = lower value 0.998 | locus YER016W, strain bim1, stronger effect = lower value 1.01 | locus YER110C, stronger effect = lower value 1.01 | locus YER111C, strain swi4, stronger effect = lower value 1.02 | locus YER155C, strain BEM2 (second series), stronger effect = lower value 1.03 | locus YER155C, strain BEM2, stronger effect = lower value 0.997 | locus YER167W, strain BCK2, stronger effect = lower value 1.01 | locus YFR010W, strain ubp6, stronger effect = lower value 1.02 | locus YGL078C, strain dbp3, stronger effect = lower value 0.996 | locus YGL086W, strain mad1, stronger effect = lower value 0.999 | locus YGL167C, strain pmr1, stronger effect = lower value 1.03 | locus YGL173C, strain kem1, stronger effect = lower value 1.02 | locus YGL227W, strain vid30, stronger effect = lower value 1.01 | locus YGL240W, strain doc1, stronger effect = lower value 1.02 | locus YGL248W, strain PDE1, stronger effect = lower value 1 | locus YGL253W, strain hxk2, stronger effect = lower value 0.99 | locus YGR078C, strain PAC10, stronger effect = lower value 1.01 | locus YGR135W, strain pre9, stronger effect = lower value 0.989 | locus YGR252W, strain gcn5, stronger effect = lower value 0.943 | locus YHR013C, strain ard1, stronger effect = lower value 1.02 | locus YHR027C, strain rpn1, stronger effect = lower value 1.02 | locus YHR030C, strain SLT2, stronger effect = lower value 1.01 and 0.974 | locus YHR079C, strain IRE1 (second series), stronger effect = lower value 1 | locus YHR079C, strain IRE1, stronger effect = lower value 0.976 | locus YHR094C, strain hxt1, stronger effect = lower value 0.993 | locus YHR129C, strain ARP1, stronger effect = lower value 1 | locus YHR142W, strain chs7, stronger effect = lower value 1.01 | locus YHR200W, strain rpn10, stronger effect = lower value 1.01 | locus YIL066C, strain RNR3, stronger effect = lower value 1.01 | locus YIL073C, strain SPO22, stronger effect = lower value 1.02 | locus YIL125W, strain kgd1, stronger effect = lower value 1 | locus YIR030C, strain dcg1, stronger effect = lower value 1 | locus YJL092W, strain hpr5, stronger effect = lower value 1.02 | locus YJL095W, strain BCK1 (second series), stronger effect = lower value 1.02 | locus YJL095W, strain BCK1, stronger effect = lower value 1.01 and 0.976 | locus YJL115W, strain asf1, stronger effect = lower value 1.02 | locus YJL129C, strain trk1, stronger effect = lower value 1.03 | locus YJL134W, strain LCB3, stronger effect = lower value 1.01 | locus YJL154C, strain vps35, stronger effect = lower value 1.02 | locus YJL164C, strain tpk1, stronger effect = lower value 1.02 | locus YJL166W, strain qcr8, stronger effect = lower value 1 | locus YJL168C, strain set2, stronger effect = lower value 0.996 | locus YJL187C, strain SWE1 (second series), stronger effect = lower value 1.01 | locus YJR043C, strain POL32, stronger effect = lower value 1.02 | locus YJR066W, strain TOR1, stronger effect = lower value 0.931 | locus YJR075W, strain HOC1, stronger effect = lower value 1.02 | locus YKL009W, strain mrt4, stronger effect = lower value 1.02 | locus YKL068W, stronger effect = lower value 0.998 | locus YKL085W, strain MDH1 (second series), stronger effect = lower value 0.999 | locus YKL085W, strain MDH1, stronger effect = lower value 0.999 | locus YKL160W, strain elf1, stronger effect = lower value 1.01 | locus YKR001C, strain vps1, stronger effect = lower value 1.01 | locus YKR026C, strain gcn3, stronger effect = lower value 1.02 | locus YKR091W, strain srl3, stronger effect = lower value 1 | locus YLL001W, strain dnm1, stronger effect = lower value 1.01 | locus YLL026W, stronger effect = lower value 1.01 | locus YLL041C, strain sdh2, stronger effect = lower value 1.03 | locus YLR027C, strain aat2, stronger effect = lower value 1.01 | locus YLR039C, strain RIC1, stronger effect = lower value 1.02 | locus YLR058C, strain SHM2, stronger effect = lower value 0.989 | locus YLR102C, strain apc9, stronger effect = lower value 1 | locus YLR113W, strain HOG1, stronger effect = lower value 0.977 | locus YLR221C, strain rsa3, stronger effect = lower value 1.02 | locus YLR258W, strain gsy2, stronger effect = lower value 1.01 | locus YLR262C, strain YPT6 (second series), stronger effect = lower value 1.02 | locus YLR262C, strain YPT6, stronger effect = lower value 1.06 | locus YLR268W, strain sec22, stronger effect = lower value 0.992 | locus YLR320W, strain mms22, stronger effect = lower value 0.979 | locus YLR330W, strain CHS5, stronger effect = lower value 1.01 | locus YLR342W, strain FKS1 (second series), stronger effect = lower value 0.998 | locus YLR342W, strain FKS1, stronger effect = lower value 1.01 | locus YLR357W, strain rsc2, stronger effect = lower value 0.995 | locus YLR370C, strain arc18, stronger effect = lower value 1.01 | locus YLR371W, strain rom2, stronger effect = lower value 0.996 | locus YLR384C, strain iki3, stronger effect = lower value 1.02 | locus YLR418C, strain cdc73, stronger effect = lower value 0.988 | locus YML016C, strain PPZ1, stronger effect = lower value 1 | locus YML032C, strain rad52, stronger effect = lower value 0.994 | locus YML120C, strain ndi1, stronger effect = lower value 1.02 | locus YML124C, strain tub3, stronger effect = lower value 0.994 | locus YMR058W, strain fet3, stronger effect = lower value 1.02 | locus YMR078C, strain ctf18, stronger effect = lower value 1 | locus YMR125W, strain sto1, stronger effect = lower value 1.01 | locus YMR129W, stronger effect = lower value 1.02 | locus YMR205C, strain PFK2, stronger effect = lower value 1.03 | locus YMR223W, strain ubp8, stronger effect = lower value 0.992 | locus YMR231W, strain pep5, stronger effect = lower value 1.01 | locus YMR307W, strain GAS1, stronger effect = lower value 1.04 | locus YNL067W, strain RPL9B, stronger effect = lower value 1.01 | locus YNL071W, strain lat1, stronger effect = lower value 1.01 | locus YNL183C, strain NPR1, stronger effect = lower value 0.951 | locus YNL209W, strain ssb2, stronger effect = lower value 1.01 | locus YNL233W, strain BNI4, stronger effect = lower value 1 | locus YNL248C, strain rpa49, stronger effect = lower value 1.04 | locus YNL250W, strain rad50, stronger effect = lower value 1 | locus YNL271C, strain bni1, stronger effect = lower value 1.01 | locus YNL298W, strain CLA4, stronger effect = lower value 1.01 | locus YNL307C, strain MCK1, stronger effect = lower value 1.01 | locus YNL322C, strain KRE1 (second series), stronger effect = lower value 1.02 | locus YNL322C, strain KRE1, stronger effect = lower value 1.01 | locus YNR049C, strain mso1, stronger effect = lower value 1.02 | locus YNR052C, strain pop2, stronger effect = lower value 1 | locus YOL006C, strain TOP1, stronger effect = lower value 1.01 | locus YOL012C, strain htz1 0.91 | locus YOL147C, strain pex11, stronger effect = lower value 1 | locus YOR001W, strain rrp6, stronger effect = lower value 1.02 | locus YOR061W, strain CKA2, stronger effect = lower value 1.01 | locus YOR069W, strain VPS5, stronger effect = lower value 1.01 | locus YOR070C, strain gyp1, stronger effect = lower value 1 | locus YOR080W, strain dia2, stronger effect = lower value 1.01 | locus YOR083W, strain WHI5, stronger effect = lower value 0.983 | locus YOR106W, strain vam3, stronger effect = lower value 1.04 | locus YOR136W, strain idh2, stronger effect = lower value 1.01 | locus YOR144C, strain elg1, stronger effect = lower value 1 | locus YOR184W, strain ser1, stronger effect = lower value 1.01 | locus YOR231W, strain MKK1, stronger effect = lower value 0.997 | locus YOR265W, strain rbl2, stronger effect = lower value 1.01 | locus YOR270C, strain vph1, stronger effect = lower value 0.99 | locus YOR290C, strain snf2, stronger effect = lower value 0.988 | locus YOR316C, strain cot1, stronger effect = lower value 1.01 | locus YPL051W, strain arl3, stronger effect = lower value 1 | locus YPL055C, strain LGE1, stronger effect = lower value 1.01 | locus YPL078C, strain atp4, stronger effect = lower value 1 | locus YPL106C, strain sse1, stronger effect = lower value 1 | locus YPL240C, strain hsp82, stronger effect = lower value 1 | locus YPL241C, strain CIN2, stronger effect = lower value 1.01 | locus YPL256C, strain CLN2, stronger effect = lower value 0.98 | locus YPR119W, strain clb2, stronger effect = lower value 1.01 | locus YPR141C, strain kar3, stronger effect = lower value 1.01 | locus YPR163C, strain tif3, stronger effect = lower value 1.01 | locus YPR167C, strain met16, stronger effect = lower value 1.01 | strain wtn01, stronger effect = lower value 0.996
